Results as given in PubChem BioAssay (Tox21).
Records with an inconclusive call do not appear. Calls of active or inactive are those of the source. Unless noted, calls come from the whole dose curve; as a rule, active = well fitted curve in the direction sought with a large enough effect in the repeat runs; inconclusive = weak or mixed curves; inactive = no such curve, though single readings can be large; an effect the other way counts as inactive or inconclusive.

How the values were obtained:
[1] = qHTS assay to identify small molecule agonists of the peroxisome proliferator-activated receptor delta (PPARd) signaling pathway - cell viability counter screen (AID 743211); note: nearly all actives have a fitted effect of over 55% in size
Method in brief: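 Multiplexed format: after the 2 h room-temperature LiveBLAzer B/G FRET step, CellTiter-Glo was added to the same wells. Luminescence after 30 min gave cell viability; compound exposure was 17 h at 37C.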

[2] = target: Peroxisome proliferator-activated receptor delta (Homo sapiens) (UniProt Q03181); assay: qHTS assay to identify small molecule agonists of the peroxisome proliferator-activated receptor delta (PPARd) signaling pathway (AID 743212; calls by dose curve)
Method in brief: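 Read-out: beta-lactamase FRET fluorescence after 2 h room-temperature incubation with LiveBLAzer B/G substrate. Cells were HEK293H carrying a UAS-bla reporter for PPARd, treated at 37 C with DMSO-dissolved compounds.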

[3] = qHTS assay to identify small molecule antagonists of the peroxisome proliferator-activated receptor delta (PPARd) signaling pathway - cell viability counter screen (AID 743213); note: nearly all actives have a fitted effect of over 50% in size
Method in brief: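 In this counter screen, HEK293H cells carrying a UAS-beta-lactamase reporter are co-treated with test compounds and 300 nM L165041 (final) for 17 h at 37 C; cell viability is quantified by CellTiter-Glo luminescence.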

[4] = target: Peroxisome proliferator-activated receptor delta (Homo sapiens) (UniProt Q03181); assay: qHTS assay to identify small molecule antagonists of the peroxisome proliferator-activated receptor delta (PPARd) signaling pathway (AID 743215; active = well fitted inhibition curve with a large enough effect in the signal ratio in the repeat runs, not every such curve was filed as active; the % refers to the signal ratio;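 note: cells stimulated with agonist L165041 at 300 nM final during compound exposure; series mostly up to about 62 µM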)
Method in brief: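 Here, a reporter line (HEK293H, beta-lactamase under a UAS) measures PPARd signaling. Compounds are tested against agonist L165041 at 300 nM final concentration over 17 h at 37 C, with fluorescence read after substrate.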

[5] = qHTS assay to identify small molecule agonists of the farnesoid-X-receptor (FXR) signaling pathway - cell viability counter screen (AID 743218); note: nearly all actives have a fitted effect of over 45% in size
Method in brief: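 Quantitative HTS counter screen measuring ATP-based viability via CellTiter-Glo luminescence in HEK 293T cells carrying a UAS-driven beta-lactamase reporter, after 16 h compound exposure at 37 C.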

[6] = qHTS assay to identify small molecule antagonists of the farnesoid-X-receptor (FXR) signaling pathway - cell viability counter screen (AID 743221; active = well fitted cell-killing curve with a large enough effect in the repeat runs, not every such curve was filed as active; note: nearly all actives have a fitted effect of over 50% in size)
Method in brief: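 CellTiter-Glo, 30 min RT, luminescence; same wells as the LiveBLAzer FRET read. Cells: FXR-UAS-bla HEK 293T. Treatment: compound with chenodeoxycholic acid 50 uM final, 16 h at 37 C.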

[7] = target: Vitamin D3 receptor (Homo sapiens) (UniProt P11473); assay: qHTS assay to identify small molecule agonists of the vitamin D receptor (VDR) signaling pathway (AID 743222; calls by dose curve)
Method in brief: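 Tox21 cell reporter format: VDR-bla line, 16 h compound exposure in 5% CO2 at 37C, then fluorescence intensity after 2 h with LiveBLAzer B/G FRET substrate.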

[8] = qHTS assay to identify small molecule agonists of the vitamin D receptor (VDR) signaling pathway - cell viability counter screen (AID 743224); note: series mostly up to about 63 µM; nearly all actives have a fitted effect of over 50% in size
Method in brief: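 CellTiter-Glo viability readout on VDR-bla cells, measured after 16 h of compound treatment at 37C in the same wells.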

[9] = qHTS assay to identify small molecule agonists of the NFkB signaling pathway (AID 1159509; active = well fitted curve in the direction sought with a large enough effect in the signal ratio in the repeat runs, not every such curve was filed as active; the % refers to the signal ratio; note: series mostly up to about 61 µM)
Method in brief: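 Beta-lactamase reporter assay run in quantitative high-throughput format on an NF-kB-responsive ME-180 line, with 5 hr compound treatment and a FRET-based blue/green fluorescence readout.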

[10] = qHTS assay to identify small molecule agonists of the NFkB signaling pathway - cell viability counter screen (AID 1159515; calls by dose curve; note: series mostly up to about 61 µM; nearly all actives have a fitted effect of over 55% in size)
Method in brief: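 Tox21 library compounds were tested for cytotoxicity against NFkB-bla ME-180 cells during a 5 hr exposure at 37 C. CellTiter-Glo luminescence served as the viability read-out.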

[11] = qHTS assay to identify small molecule agonists of the endoplasmic reticulum stress response signaling pathway (AID 1159516; active = well fitted activation curve with a large enough effect in the signal ratio in the repeat runs, not every such curve was filed as active; the % refers to the signal ratio)
Method in brief: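 Fluorescence at 460 and 530 nm (405 nm excitation) reports beta-lactamase from an ER stress response element in HeLa cells treated 5 hr at 37 C.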

[12] = qHTS assay to identify small molecule agonists of the endoplasmic reticulum stress response signaling pathway - cell viability counter screen (AID 1159517; calls by dose curve; note: series mostly up to about 61 µM; nearly all actives have a fitted effect of over 50% in size)
Method in brief: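 Steps: seed 1,500 ESRE-bla HeLa cells per well; incubate overnight at 37 C, 5% CO2; add compounds in DMSO for 5 hr; run FRET substrate 2 hr RT; add CellTiter-Glo, wait 30 min, read luminescence.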

[13] = qHTS assay to identify small molecule antagonists of the retinoid-related orphan receptor gamma (ROR-gamma) signaling pathway - cell viability counter screen (AID 1159520); note: nearly all actives have a fitted effect of over 50% in size
Method in brief: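 Tet-on ROR gamma CHO cells were given compounds for 2 hr, then doxycycline hyclate at 1 uM final, and incubated 16 hr at 37 C. Viability was measured as ATP content by CellTiter-Glo luminescence.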

[14] = target: Nuclear receptor ROR-gamma (Homo sapiens) (UniProt P51449); assay: qHTS assay to identify small molecule antagonists of the retinoid-related orphan receptor gamma (ROR-gamma) signaling pathway (AID 1159521)
Method in brief: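 Readout: ONE-Glo luciferase luminescence, 30 min at room temperature. System: Tet-on RORγ CHO, RORE-LUC. Sequence: compound 2 h, doxycycline 1 uM final, 16 h at 37 C.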

[15] = qHTS assay to identify small molecule agonists of the AP-1 signaling pathway - cell viability counter screen (AID 1159525; calls by dose curve; note: nearly all actives have a fitted effect of over 55% in size)
Method in brief: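 Same-well cytotoxicity counter screen of the Tox21 10K library in ME-180 cells. The readout is ATP-dependent luminescence after 5 h compound treatment. Data are normalised to DMSO and tetra n-octyl ammonium bromide controls.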

[16] = qHTS assay to identify small molecule agonists of the AP-1 signaling pathway (AID 1159526; calls by dose curve)
[17] = target: Vitamin D3 receptor (Homo sapiens) (UniProt P11473); assay: qHTS assay to identify small molecule antagonists of the vitamin D receptor (VDR) signaling pathway (AID 743223; active = well fitted inhibition curve with a large enough effect in the signal ratio in the repeat runs, not every such curve was filed as active; the % refers to the signal ratio)
Method in brief: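 After VDR-bla cells are plated and left 4 h at 37C, DMSO-dissolved compounds and 3 nM (final) calcitriol agonist are added. Incubation continues 16 h at 37C; FRET beta-lactamase substrate then develops 2 h at room temperature.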

[18] = qHTS assay to identify small molecule antagonists of the vitamin D receptor (VDR) signaling pathway - cell viability counter screen (AID 743225); note: nearly all actives have a fitted effect of over 50% in size
Method in brief: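 Cytotoxicity toward the VDR-bla HEK 293T line was scored by ATP-based CellTiter-Glo luminescence, read in the wells already used for the beta-lactamase readout after 16 h compound treatment under 3 nM 1-alpha,25-dihydroxyvitamin D3 stimulation.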

[19] = target: Bile acid receptor (Homo sapiens) (UniProt Q96RI1); assay: qHTS assay to identify small molecule antagonists of the farnesoid-X-receptor (FXR) signaling pathway (AID 743217; active = well fitted inhibition curve with a large enough effect in the signal ratio in the repeat runs, not every such curve was filed as active; the % refers to the signal ratio)
Method in brief: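 Test compounds are pin-transferred onto FXR-bla HEK 293T cells, then chenodeoxycholic acid is added at 50 uM final. After 16 h at 37 °C, LiveBLAzer B/G substrate is applied for 2 h at room temperature and fluorescence read.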

[20] = target: Bile acid receptor (Homo sapiens) (UniProt Q96RI1); assay: qHTS assay to identify small molecule agonists of the farnesoid-X-receptor (FXR) signaling pathway (AID 743220; active = well fitted activation curve with a large enough effect in the signal ratio in the repeat runs, not every such curve was filed as active; the % refers to the signal ratio)
Method in brief: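 FXR-UAS-bla HEK 293T cells carrying a UAS-driven beta-lactamase reporter were plated for 5 h at 37C/5% CO2, then exposed to DMSO-dissolved Tox21 10K compounds for 16 h at 37C. A LiveBLAzer B/G FRET substrate was loaded for 2 h at room temperature before fluorescence reading.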

Measured: Potency

Peroxisome proliferator-activated receptor delta (Homo sapiens), sequence (Q03181 whole entry, looked up): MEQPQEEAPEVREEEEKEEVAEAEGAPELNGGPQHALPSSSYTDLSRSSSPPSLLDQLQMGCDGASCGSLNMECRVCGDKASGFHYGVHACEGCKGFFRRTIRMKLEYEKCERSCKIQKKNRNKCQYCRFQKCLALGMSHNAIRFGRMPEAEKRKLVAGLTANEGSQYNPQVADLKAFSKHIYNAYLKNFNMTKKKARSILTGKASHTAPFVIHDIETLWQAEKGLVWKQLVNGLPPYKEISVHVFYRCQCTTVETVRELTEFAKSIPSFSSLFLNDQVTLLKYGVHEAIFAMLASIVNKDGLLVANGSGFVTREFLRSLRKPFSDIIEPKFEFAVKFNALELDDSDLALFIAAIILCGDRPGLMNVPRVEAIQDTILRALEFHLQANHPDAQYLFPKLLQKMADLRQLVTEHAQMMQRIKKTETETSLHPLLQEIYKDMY
Vitamin D3 receptor (Homo sapiens), sequence (P11473 whole entry, looked up): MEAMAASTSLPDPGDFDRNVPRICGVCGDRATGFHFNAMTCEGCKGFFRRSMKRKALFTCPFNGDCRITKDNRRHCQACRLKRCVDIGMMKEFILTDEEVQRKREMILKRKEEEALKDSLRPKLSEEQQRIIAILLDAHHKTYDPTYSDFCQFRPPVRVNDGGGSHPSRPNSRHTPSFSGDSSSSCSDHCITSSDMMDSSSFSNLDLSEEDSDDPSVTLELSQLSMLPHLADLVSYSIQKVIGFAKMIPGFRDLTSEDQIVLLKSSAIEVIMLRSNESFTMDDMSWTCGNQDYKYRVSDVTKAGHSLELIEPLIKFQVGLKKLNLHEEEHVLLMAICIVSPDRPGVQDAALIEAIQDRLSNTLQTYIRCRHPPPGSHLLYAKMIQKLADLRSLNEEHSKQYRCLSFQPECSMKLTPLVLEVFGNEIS
Bile acid receptor (Homo sapiens), sequence (Q96RI1 whole entry, looked up): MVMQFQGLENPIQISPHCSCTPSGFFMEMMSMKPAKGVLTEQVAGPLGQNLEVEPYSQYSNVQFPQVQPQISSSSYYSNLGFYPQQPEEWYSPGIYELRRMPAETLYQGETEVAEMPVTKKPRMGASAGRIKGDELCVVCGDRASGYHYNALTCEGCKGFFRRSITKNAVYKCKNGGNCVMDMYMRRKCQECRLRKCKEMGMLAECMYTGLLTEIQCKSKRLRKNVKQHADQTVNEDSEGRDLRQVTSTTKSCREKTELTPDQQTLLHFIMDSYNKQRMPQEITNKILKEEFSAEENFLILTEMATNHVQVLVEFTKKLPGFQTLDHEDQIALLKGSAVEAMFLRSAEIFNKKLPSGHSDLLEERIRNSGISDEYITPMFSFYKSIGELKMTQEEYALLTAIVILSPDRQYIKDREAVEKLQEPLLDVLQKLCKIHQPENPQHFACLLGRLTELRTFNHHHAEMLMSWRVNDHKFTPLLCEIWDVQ

CCCCCCCCSCC
not listed: [17] | [18] | [19] | [20]
inactive: all other assays above

O=C(CCN1CCN(CCO)CC1)N1c2ccccc2Sc2ccc(C(F)(F)F)cc21
not listed: [5] | [19] | [20]
inactive: all other assays above

CC(C)CCCC(C)(C)O
not listed: [19] | [20]
inactive: all other assays above

CC(C)(C)c1nnc(NS(=O)(=O)c2ccc(N)cc2)s1
not listed: [17] | [19] | [20]
inactive: all other assays above

O=C1c2ccccc2C(=O)C1c1ccccc1
not listed: [5] | [7] | [17]
inactive: all other assays above

N[C@@H](CCC(=O)Nc1ccc([N+](=O)[O-])cc1)C(=O)O
inactive: all assays above

COc1ccc(-c2cc(=O)c3c(O)cc(O[C@@H]4O[C@H](CO[C@@H]5O[C@@H](C)[C@H](O)[C@@H](O)[C@H]5O)[C@@H](O)[C@H](O)[C@H]4O)cc3o2)cc1O
not listed: [19] | [20]
inactive: all other assays above

NCCN1CCOCC1
not listed: [1] | [2] | [4] | [17] | [18] | [19] | [20]
inactive: all other assays above

CN(CCOc1ccc(NS(C)(=O)=O)cc1)CCc1ccc(NS(C)(=O)=O)cc1
not listed: [1] | [5] | [7] | [8] | [17] | [18]
inactive: all other assays above

Nc1ccc([N+](=O)[O-])c(N)c1
not listed: [1] | [5] | [18] | [19] | [20]
inactive: all other assays above

COc1ccc2nc(SCc3ncc(C)c(OC)c3C)[nH]c2c1
not listed: [1] | [8] | [17] | [18] | [19] | [20]
inactive: all other assays above

Cc1cccc(OCC(O)CNC(C)(C)C)c1C (stereo not drawn)
not listed: [2] | [4] | [8] | [19] | [20]
inactive: all other assays above

C[C@@H]1O[C@@H](O[C@@H]2[C@@H](O)[C@H](OCCc3ccc(O)c(O)c3)O[C@H](CO[C@@H]3O[C@H](CO)[C@@H](O)[C@H](O)[C@H]3O)[C@H]2OC(=O)/C=C/c2ccc(O)c(O)c2)[C@H](O)[C@H](O)[C@H]1O
not listed: [3] | [5] | [19] | [20]
inactive: all other assays above

CCOC(=O)c1ccc(OC(=O)CCCCCN=C(N)N)cc1
not listed: [1] | [4] | [5] | [7] | [17] | [19] | [20]
inactive: all other assays above

Cc1cccc(C)c1OCC(C)N (stereo not drawn)
not listed: [2] | [4] | [7] | [17] | [20]
inactive: all other assays above

O=C(NCCc1c[nH]c2ccccc12)c1cccnc1
not listed: [2] | [4]
inactive: all other assays above

CC(=O)N[C@@H](CCC(=O)O)C(=O)O
not listed: [1] | [2] | [4] | [7] | [8] | [17] | [19] | [20]
inactive: all other assays above
